Source: PubChem BioAssay (EPA / NIEHS)
The source made the active and inactive calls. Rule for the calls: active = hit-call score of the fitted dose curve at least 0.9, where 1 is the maximum; inactive = score below 0.9.

What was measured:
[1] = ATG_CRE_CIS: Attagene CIS-FACTORIAL HepG2 Assay for human cAMP Responsive Element (CRE) binding protein 3 (AID 2282926); conditions: HepG2 CRE cis-reporter, Attagene multiplexed mRNA; actives raise or lower the signal
How it was run: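 Endogenous transcription factor activity read via CRE-regulated reporter transcripts in transfected HepG2 cells. After 24 h exposure, RNA was reverse-transcribed, amplified, fluorescently labelled and sized by capillary electrophoresis; gain or loss fitted against DMSO.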

[2] = target: CCAAT/enhancer-binding protein beta (Homo sapiens) (UniProt P17676); assay: ATG_C_EBP_CIS: Attagene CIS-FACTORIAL HepG2 Assay for human CCAAT/Enhancer Binding Protein (C/EBP) beta (AID 2282927); conditions: HepG2 Attagene cis-factorial transcription factor reporter; actives raise or lower the signal
How it was run: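 HepG2, transient MRTU transfection, 24 h treatment. RT-PCR plus CE fluorescence; DMSO negative control, bidirectional fit.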

[3] = ATG_CMV_CIS: Attagene CIS-FACTORIAL HepG2 Assay for human CMV (Internal Marker) (AID 2282928); conditions: HepG2 CMV promoter reporter, transcription factor profiling; actives raise or lower the signal;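 note: endpoint acts as a background internal control marker rather than a target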
How it was run: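 Readout: fluorescent reporter cDNA fragments separated by capillary electrophoresis after RT-PCR and HpaI cut. Cells: HepG2 carrying transfected cis-promoter reporter constructs, dosed 24 h. Endpoint serves as background internal-marker control, fit bidirectionally versus DMSO.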

[4] = ATG_DR4_LXR_CIS: Attagene CIS-FACTORIAL HepG2 Assay for human Liver X Receptor (LXR), DR4 submotif (AID 2282929); conditions: HepG2 Attagene DR4 cis-reporter, mRNA transcription; actives raise or lower the signal
How it was run: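 Endogenous factor activity at a DR4 cis-element is read as reporter mRNA in transiently transfected HepG2 cells. Exposure lasts 24 h; transcripts are amplified, fluorescently labelled and sized by capillary electrophoresis, with DMSO as baseline.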

[5] = ATG_AP_2_CIS: Attagene CIS-FACTORIAL HepG2 Assay for human Activator Protein 2 (AP-2) (AID 2282932); conditions: HepG2 AP-2 cis-reporter, Attagene transcription factor profiling; actives raise or lower the signal
How it was run: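 Liver-derived HepG2 line, cis-reporter system measuring endogenous factors; 24 h dosing; reporter mRNA detected by fluorescent RT-PCR and capillary electrophoresis.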

[6] = ATG_E_Box_CIS: Attagene CIS-FACTORIAL HepG2 Assay for human Enhancer Box (E-box) (AID 2282936); conditions: HepG2 E-box cis-reporter transcription, actives raise or lower the signal
How it was run: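 In this cell-based setup, HepG2 cells bearing transfected promoter-driven reporter units were exposed to chemicals for 24 h; reporter transcripts were amplified, 6-FAM-labelled, cut with HpaI and sized by capillary electrophoresis.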

[7] = ATG_EGR_CIS: Attagene CIS-FACTORIAL HepG2 Assay for human Early Growth Response 1 (EGR1) (AID 2282938); conditions: HepG2 Attagene CIS-FACTORIAL EGR reporter mRNA; actives raise or lower the signal
How it was run: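 HepG2, transient MRTU transfection (cis promoters), 24 h compound. RNA → RT (oligo-dT) → PCR → 6-FAM labelling → HpaI cut → CE fluorescence. Bidirectional fit, DMSO baseline.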

[8] = ATG_M_19_CIS: Attagene CIS-FACTORIAL HepG2 Assay for M19 Transcription Factor (Internal Marker) (AID 2282939); conditions: HepG2 Attagene CIS-FACTORIAL M19 internal marker reporter; actives raise or lower the signal
How it was run: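 Signals come from fluorescence of labelled reporter-specific PCR fragments resolved by capillary electrophoresis, following 24 h treatment of HepG2 cells transfected with cis-promoter reporter units; activity was fitted in both directions relative to DMSO.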

[9] = ATG_Ets_CIS: Attagene CIS-FACTORIAL HepG2 Assay for human Erythroblast Transformation Specific (ETS) (AID 2282941); conditions: HepG2 ETS cis-reporter transcription, actives raise or lower the signal
How it was run: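 RT-PCR/capillary electrophoresis fluorescence read-out of reporter mRNA; HepG2 transient multi-reporter transfection; 24 h compound exposure; gain or loss of signal fitted bidirectionally relative to DMSO.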

[10] = target: Hepatocyte nuclear factor 3-beta (Homo sapiens) (UniProt Q9Y261); assay: ATG_FoxA2_CIS: Attagene CIS-FACTORIAL HepG2 Assay for human Forkhead box A2 (FOXA2) (AID 2282942); conditions: HepG2 cis-reporter transcription factor activity, 24 h; actives raise or lower the signal
How it was run: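 Cells: HepG2, transient multiplex reporter transfection. Exposure 24 h. Detection: reporter-specific RT-PCR, fluorescent labelling, restriction digest, capillary electrophoresis. Analysis: bidirectional curve fit, DMSO as negative control.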

[11] = ATG_FoxO_CIS: Attagene CIS-FACTORIAL HepG2 Assay for human Forkhead box O (FoxO) (AID 2282943); conditions: HepG2 Attagene cis-reporter, FoxO element, mRNA; actives raise or lower the signal
How it was run: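 Transfected HepG2 reporter cells exposed to test chemical for 24 h; reporter RNA measured by reverse transcription, PCR and fluorescent capillary electrophoresis; curves fitted for increases and decreases against DMSO.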

[12] = ATG_GATA_CIS: Attagene CIS-FACTORIAL HepG2 Assay for human GATA Binding Protein (AID 2282944); conditions: HepG2 GATA cis-element reporter, Attagene multiplex mRNA; actives raise or lower the signal
How it was run: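 After transfecting HepG2 cells with multiple cis-regulated reporter units, chemicals are dosed for 24 h; isolated RNA undergoes RT-PCR and fluorescent labeling before capillary electrophoresis, with activity expressed against DMSO.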

[13] = ATG_M_32_CIS: Attagene CIS-FACTORIAL HepG2 Assay for M32 Transcription Factor (Internal Marker) (AID 2282949); conditions: HepG2 Attagene cis-factorial M32 reporter, mRNA; actives raise or lower the signal;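 note: background control marker of the multiplexed CIS panel rather than a real target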
How it was run: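 HepG2 transfectants (cis-regulated reporter transcription units) dosed 24 h. Reporter mRNA by RT-PCR plus CE, analysed as gain or loss relative to DMSO.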

[14] = ATG_M_06_CIS: Attagene CIS-FACTORIAL HepG2 Assay for M06 Transcription Factor (Internal Marker) (AID 2282950); conditions: HepG2 Attagene CIS-FACTORIAL M06 internal marker reporter; actives raise or lower the signal
How it was run: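 HepG2 liver cells, 24 h exposure. Reporter transcripts from transfected cis-element constructs quantified by RT-PCR/capillary electrophoresis fluorescence. Bidirectional curve fit against DMSO.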

[15] = ATG_PXRE_CIS: Attagene CIS-FACTORIAL HepG2 Assay for human Pregnane X Receptor Element (PXRE) (AID 2282957); conditions: HepG2 Attagene CIS-FACTORIAL PXRE reporter, mRNA; actives raise or lower the signal
How it was run: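 Reporter transcripts under endogenous PXR-responsive cis-regulation quantified from total RNA of transfected HepG2 cells 24 h post-dosing, via RT-PCR with fluorescent primer extension and capillary electrophoresis. Gain or loss of signal fitted against DMSO baseline.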

[16] = ATG_Sox_CIS: Attagene CIS-FACTORIAL HepG2 Assay for human SRY-box transcription factor (SOX) (AID 2282960); conditions: HepG2 Attagene cis-factorial SOX reporter, mRNA; actives raise or lower the signal
How it was run: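 Cells were transfected with reporter constructs under cis-regulatory promoters, then exposed to chemicals for 24 h. Reporter transcripts were quantified by fluorescence after RT-PCR and capillary electrophoresis; activity was fitted in both directions against DMSO.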

[17] = target: Transcription factor Sp1 (Homo sapiens) (UniProt P08047); assay: ATG_Sp1_CIS: Attagene CIS-FACTORIAL HepG2 Assay for human Specificity Protein 1 (Sp1) (AID 2282961); conditions: HepG2 Sp1 cis-reporter transcription, actives raise or lower the signal
How it was run: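 Measures mRNA induction of an Sp1-linked reporter in HepG2 cells 24 h post-dosing. Multiplexed reporters read by RT-PCR and capillary electrophoresis; DMSO serves as negative control and baseline.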

[18] = ATG_SREBP_CIS: Attagene CIS-FACTORIAL HepG2 Assay for human Sterol Regulatory Element Binding (SREBP) (AID 2282962); conditions: HepG2 Attagene cis-factorial SREBP reporter, mRNA; actives raise or lower the signal
How it was run: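 Readout: fluorescent reporter-transcript peaks resolved by capillary electrophoresis after RT-PCR. Cells were human HepG2 carrying transfected cis-promoter reporter constructs, dosed for 24 h. Gain or loss of signal was fitted against DMSO controls.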

[19] = target: Signal transducer and activator of transcription 3 (Homo sapiens) (UniProt P40763); assay: ATG_STAT3_CIS: Attagene CIS-FACTORIAL HepG2 Assay for human Signal Transducer and Activator of Transcription 3 (STAT3) (AID 2282963); conditions: HepG2, Attagene cis-factorial STAT3 reporter transcription; actives raise or lower the signal
How it was run: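 Fluorescence intensity of 6-FAM-labelled reporter fragments, separated by capillary electrophoresis after RT-PCR, gave the signal. Cells were HepG2 transfected with cis-element reporter units and treated 24 h; fitting was bidirectional relative to DMSO.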

[20] = ATG_TA_CIS: Attagene CIS-FACTORIAL HepG2 Assay for human TA Basal Promoter (AID 2282964); conditions: HepG2 Attagene CIS-factorial TA basal promoter reporter; actives raise or lower the signal
How it was run: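 Fluorescence from labelled RT-PCR reporter fragments, separated by capillary electrophoresis, gives the signal. Cells: HepG2 transiently carrying multiple reporter units, 24 h chemical dosing. Gain or loss relative to DMSO.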

Measured: AC50

Sequence of Signal transducer and activator of transcription 3 (Homo sapiens) (P40763 whole entry, looked up, the tested form may be a part): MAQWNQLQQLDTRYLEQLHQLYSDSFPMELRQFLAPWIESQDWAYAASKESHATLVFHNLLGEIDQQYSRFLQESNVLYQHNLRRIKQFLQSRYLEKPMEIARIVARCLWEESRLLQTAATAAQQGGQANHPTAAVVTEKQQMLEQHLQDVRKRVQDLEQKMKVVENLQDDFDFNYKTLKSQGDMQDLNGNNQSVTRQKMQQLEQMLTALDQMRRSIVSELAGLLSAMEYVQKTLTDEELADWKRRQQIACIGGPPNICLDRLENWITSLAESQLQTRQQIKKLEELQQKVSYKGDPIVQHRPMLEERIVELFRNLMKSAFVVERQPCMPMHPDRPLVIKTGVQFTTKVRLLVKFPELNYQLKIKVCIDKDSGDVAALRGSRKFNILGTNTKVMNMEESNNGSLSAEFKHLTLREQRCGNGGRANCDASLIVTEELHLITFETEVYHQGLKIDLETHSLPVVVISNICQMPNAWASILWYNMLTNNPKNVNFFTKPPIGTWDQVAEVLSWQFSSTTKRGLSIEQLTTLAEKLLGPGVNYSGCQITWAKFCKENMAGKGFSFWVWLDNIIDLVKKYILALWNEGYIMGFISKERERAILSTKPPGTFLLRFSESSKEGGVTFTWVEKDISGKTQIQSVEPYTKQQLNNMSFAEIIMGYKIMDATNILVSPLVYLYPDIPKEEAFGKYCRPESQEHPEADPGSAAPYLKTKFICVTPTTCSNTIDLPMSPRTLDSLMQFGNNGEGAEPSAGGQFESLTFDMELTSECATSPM
Sequence of CCAAT/enhancer-binding protein beta (Homo sapiens) (P17676 whole entry, looked up): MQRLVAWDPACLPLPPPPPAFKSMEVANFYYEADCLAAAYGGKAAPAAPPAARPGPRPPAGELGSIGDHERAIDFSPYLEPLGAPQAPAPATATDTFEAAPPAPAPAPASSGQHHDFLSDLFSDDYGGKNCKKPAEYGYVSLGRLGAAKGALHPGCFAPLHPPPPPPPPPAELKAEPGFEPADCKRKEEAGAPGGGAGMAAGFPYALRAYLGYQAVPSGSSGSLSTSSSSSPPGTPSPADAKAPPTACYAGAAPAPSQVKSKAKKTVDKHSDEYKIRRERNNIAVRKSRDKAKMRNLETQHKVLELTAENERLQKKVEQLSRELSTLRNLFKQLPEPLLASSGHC
Sequence of Transcription factor Sp1 (Homo sapiens) (P08047 whole entry, looked up): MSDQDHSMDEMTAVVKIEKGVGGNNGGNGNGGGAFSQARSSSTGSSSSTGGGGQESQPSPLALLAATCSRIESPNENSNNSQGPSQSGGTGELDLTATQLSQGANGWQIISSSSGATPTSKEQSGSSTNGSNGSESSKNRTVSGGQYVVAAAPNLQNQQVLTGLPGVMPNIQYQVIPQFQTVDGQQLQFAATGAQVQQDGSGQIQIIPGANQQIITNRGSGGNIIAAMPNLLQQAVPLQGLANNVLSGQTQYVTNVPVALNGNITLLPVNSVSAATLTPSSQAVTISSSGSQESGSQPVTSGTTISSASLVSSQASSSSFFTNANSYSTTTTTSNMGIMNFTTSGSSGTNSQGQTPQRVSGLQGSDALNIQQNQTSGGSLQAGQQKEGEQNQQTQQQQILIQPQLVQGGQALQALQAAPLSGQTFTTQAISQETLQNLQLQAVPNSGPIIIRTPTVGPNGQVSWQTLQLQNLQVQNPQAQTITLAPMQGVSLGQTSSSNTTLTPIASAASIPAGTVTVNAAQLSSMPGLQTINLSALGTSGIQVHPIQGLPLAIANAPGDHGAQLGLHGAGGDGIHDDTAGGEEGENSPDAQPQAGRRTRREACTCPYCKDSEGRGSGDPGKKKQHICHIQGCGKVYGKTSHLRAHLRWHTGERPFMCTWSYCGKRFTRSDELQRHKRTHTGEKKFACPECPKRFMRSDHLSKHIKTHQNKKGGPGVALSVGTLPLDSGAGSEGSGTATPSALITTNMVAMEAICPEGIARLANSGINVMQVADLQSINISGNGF
Sequence of Hepatocyte nuclear factor 3-beta (Homo sapiens) (Q9Y261 whole entry, looked up): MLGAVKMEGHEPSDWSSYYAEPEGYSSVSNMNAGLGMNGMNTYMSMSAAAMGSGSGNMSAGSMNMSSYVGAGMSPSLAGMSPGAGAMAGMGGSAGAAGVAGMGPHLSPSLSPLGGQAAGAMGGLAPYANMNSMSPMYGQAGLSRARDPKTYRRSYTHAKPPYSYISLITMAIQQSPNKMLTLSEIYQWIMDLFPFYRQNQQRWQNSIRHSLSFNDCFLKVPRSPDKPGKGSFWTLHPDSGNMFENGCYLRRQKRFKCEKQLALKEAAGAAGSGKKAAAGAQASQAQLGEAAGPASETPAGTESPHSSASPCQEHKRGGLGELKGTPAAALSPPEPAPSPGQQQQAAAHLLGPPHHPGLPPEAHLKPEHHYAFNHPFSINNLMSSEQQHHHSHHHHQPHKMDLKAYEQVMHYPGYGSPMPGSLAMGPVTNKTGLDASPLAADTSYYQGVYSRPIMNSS

O=c1[nH]c(Cl)c(Cl)cc1Cl
active: [15] 38.7 µM
inactive: all other assays above

[CH3][Sn]([Cl])([Cl])[Cl]
inactive: all assays above

CCOP(=O)(OCC)Oc1ccc([N+](=O)[O-])cc1
active: [15] 26.8 µM
inactive: all other assays above

Clc1ccc(-c2ccccc2)cc1
active: [3] 139 µM | [15] 42.7 µM | [17] 117 µM
inactive: all other assays above

O=[N+]([O-])O
inactive: all assays above

Nc1cc(Cl)cc(Cl)c1
inactive: all assays above

Nc1ccccc1C(=O)OCCc1ccccc1
active: [10] 14.6 µM | [15] 12.3 µM
inactive: all other assays above

CC(C)(Cl)Cl
inactive: all assays above

CCOC(=O)N(C)N=O
active: [15] 26.1 µM
inactive: all other assays above

COc1ncc(F)c2nc(S(=O)(=O)Nc3c(F)cccc3F)nn12
active: [15] 15.3 µM
inactive: all other assays above

O=C1Nc2ccc(Cl)cc2C(c2ccccc2)=NC1O (stereo not given)
inactive: all assays above

O=C(O)COc1ccccc1
inactive: all assays above

O=C=Nc1ccccc1
active: [15] 11.7 µM
inactive: all other assays above
